# Source: ChEMBL document CHEMBL3988442, “University of Dundee, Small-Polar-MMV Screening Library” (2021)
# Hit rate of the full screen: of about 66,000 compounds, about 960 (1.5%) showed an effect of 50% or more. Only a selection was taken, and strong results are over-represented in it overall.
# Tested on: Trypanosoma brucei
# Test: Trypanosoma brucei 72 hour study
# Format: functional, organism-based
# Set-up: scale not given: in the data most compounds retested in dose-response had high values
compound,measurement,setting,value
COCc1ccc(C(=O)N2CCC(Oc3ccccc3)(C(=O)O)CC2)o1,Percent Effect,"30 µM, 30.03 µM",-16.4%
O=C(Cc1ccc(Cl)cc1)N1CCC(O)(C(F)(F)F)C1 (configuration not stated),Percent Effect,"30.3 µM, […]",-19.5%
O=C(c1ccc(COc2ccccc2Cl)o1)N1N=CCC1(O)C(F)(F)F (configuration not stated),Percent Effect,"30.3 µM, […]",31%
Cc1cccc(OCc2ccc(C(=O)N3N=CCC3(O)C(F)(F)F)o2)c1 (configuration not stated),Percent Effect,"30.3 µM, […]",67.46%
O=C(c1ccc(COc2ccc(Cl)cc2)o1)N1N=CCC1(O)C(F)(F)F (configuration not stated),Percent Effect,"30.3 µM, […]",99.58%
COc1ccc(C(=O)N2CCC(Oc3cccc(C)c3)(C(=O)O)CC2)o1,Percent Effect,"30 µM, 30.03 µM",-24.59%
COc1c(CNCc2ccc(C(=O)N(C)C(C)C)cc2)c(C)nn1C,Percent Effect,10 µM,-22.99%
COc1ccccc1CNCc1nn(-c2ccccc2)c2c1CCC2,Percent Effect,"30 µM, 30.03 µM",105.2%
Cc1noc(C)c1CNCc1nn(-c2ccccc2)c2c1CCC2,Percent Effect,"30 µM, 30.03 µM",-40.9%
Cc1c(CNCc2nn(-c3ccccc3)c3c2CCC3)cc(C#N)n1C,Percent Effect,"30 µM, 30.03 µM",-10.92%
Cc1cncc(C(=O)N2CCO[C@H]3[C@H](OCCN(C)C)CC[C@@H]32)c1.O=C(O)C(F)(F)F.O=C(O)C(F)(F)F,Percent Effect,"30.3 µM, […]",-21.9%
Cc1n[nH]c(C)c1C1COCCN1C(=O)c1cc(F)ccc1F (configuration not stated),Percent Effect,"30.3 µM, […]",-0.3197%
CNC(=O)CN1CC[C@H]2CN(C(=O)c3cccn3C)C[C@H]2C1.O=C(O)C(F)(F)F,Percent Effect,"30.3 µM, […]",-42.42%
OC1COCCN(Cc2cc(-c3ccccc3OC(F)(F)F)no2)C1 (configuration not stated),Percent Effect,"30 µM, 30.03 µM",-31.26%
NC1CCCCN(Cc2cc(-c3ccccc3OC(F)(F)F)no2)C1 (configuration not stated),Percent Effect,"30 µM, 30.03 µM",101.5%
N[C@@H]1CCN(Cc2cc(-c3ccccc3OC(F)(F)F)no2)C[C@H]1O,Percent Effect,"30 µM, 30.03 µM",-20.57%
O=C(O)C(F)(F)F.O=C(O)C(F)(F)F.c1ccc(OCc2nnc3n2CCN(CC2CC2)C3)nc1,Percent Effect,"30 µM, 30.03 µM",16.25%
CC(C)Oc1ncccc1CNC(=O)N1CCC1,Percent Effect,"30.3 µM, […]",-18.33%
COc1ccc(C)cc1CCNS(=O)(=O)c1ccc2c(c1)CCC(=O)N2,Percent Effect,"30 µM, 30.03 µM",-47.2%
COc1ccc(C)cc1C(C)NS(=O)(=O)c1ccc2c(c1)CCC(=O)N2 (configuration not stated),Percent Effect,"30 µM, 30.03 µM",-36.95%
COc1ccc(C(C)NS(=O)(=O)c2ccc3c(c2)CCC(=O)N3)cc1F (configuration not stated),Percent Effect,"30 µM, 30.03 µM",95.9%
CC(CN1CCOCC1)OC(=O)c1ccccc1Cl.Cl (configuration not stated),Percent Effect,"30 µM, 30.03 µM",-53.51%
CC(C)N(C)Cc1cnc2n1CCN(Cc1ccc(F)cc1)C2.O=C(O)C(F)(F)F.O=C(O)C(F)(F)F,Percent Effect,"30.3 µM, […]",5.253%
Cc1c(C(=O)N2CCN(c3ccccn3)CC2)n(C)c2ccc(Cl)cc12,Percent Effect,"30.3 µM, […]",79.78%
Cc1c(C(=O)N2CCN(C)CC2)n(C)c2ccc(Cl)cc12,Percent Effect,"30.3 µM, […]",12.9%
Cc1c(C(=O)N2CCN(c3ncccn3)CC2)n(C)c2ccc(Cl)cc12,Percent Effect,"30.3 µM, […]",36.3%
Cn1ccnc1CN1CCC2(CC1)Cc1ccccc1CNC2=O.O=C(O)C(F)(F)F,Percent Effect,"30.3 µM, […]",-47.04%
CCC(=O)NC(Cc1cc(N(C)C)nc(C2CC2)n1)c1ccccc1 (configuration not stated),Percent Effect,"30.3 µM, […]",13.14%
CN(C)c1cc(CC(NC(=O)C2CC2)c2ccccc2)nc(C2CC2)n1 (configuration not stated),Percent Effect,"30.3 µM, […]",52.69%
CC(C)C(=O)NC(Cc1cc(N(C)C)nc(C2CC2)n1)c1ccccc1 (configuration not stated),Percent Effect,"30.3 µM, […]",30.74%
CC(C)(C)CN1CC(COc2ccccc2)Oc2ccncc2S1(=O)=O (configuration not stated),Percent Effect,"30.3 µM, […]",-12.26%
O=C(O)C(F)(F)F.c1coc(CN2CCO[C@H]3[C@@H](OCC4CC4)CC[C@@H]32)c1,Percent Effect,"30.3 µM, […]",-12.22%
Cc1nc(CN2CCN(C)C(=O)C23CCN(C(C)C)CC3)cs1.O=C(O)C(F)(F)F,Percent Effect,"30.3 µM, […]",-9.175%
Fc1cccc(Oc2ccc(CNCC3CNc4ccnn4C3)cn2)c1 (configuration not stated),Percent Effect,"30 µM, 30.03 µM",11.44%
Cc1cc2n(n1)CC(CNCc1ccc(Oc3ccccc3)nc1)CN2 (configuration not stated),Percent Effect,"30.3 µM, […]",53.59%
c1cc2n(n1)CC(CNCc1ccc(OC3CCCC3)nc1)CN2 (configuration not stated),Percent Effect,"30.3 µM, […]",80.85%
same,Percent Effect,"10 mM, 10 mM as filed; unlikely as a test dose",9.3%
c1ccc(Oc2ccc(CNCC3CNc4ccnn4C3)cn2)cc1 (configuration not stated),Percent Effect,"30.3 µM, […]",59.34%
same,Percent Effect,"10 mM, 10 mM as filed; unlikely as a test dose",-30.66%
c1cc(CNCC2CNc3ccnn3C2)cc(OC2CCCC2)n1 (configuration not stated),Percent Effect,"30.3 µM, […]",16.86%
Cc1ccc(CNCC2CNc3cc(C)nn3C2)cn1 (configuration not stated),Percent Effect,"30.3 µM, […]",-20.04%
Fc1ccc(Oc2ccc(CNCC3CNc4ccnn4C3)cn2)cc1 (configuration not stated),Percent Effect,"30.3 µM, […]",22.41%
same,Percent Effect,"10 mM, 10 mM as filed; unlikely as a test dose",-33.28%
Cc1cc2n(n1)CC(CNCc1ccc(OCC3CC3)nc1)CN2 (configuration not stated),Percent Effect,"30.3 µM, […]",69.29%
same,Percent Effect,"10 mM, 10 mM as filed; unlikely as a test dose",-5.536%
c1cc2n(n1)CC(CNCc1ccc(OC3CCCCC3)nc1)CN2 (configuration not stated),Percent Effect,"30 µM, 30.03 µM",28.54%
Cc1cc2n(n1)CC(CNCc1ccc(-n3cccn3)nc1)CN2 (configuration not stated),Percent Effect,"30 µM, 30.03 µM",-7.458%
COCCOc1ccc(CNCC2CNc3cc(C)nn3C2)cn1 (configuration not stated),Percent Effect,"30.3 µM, […]",6.502%
COc1ccc(CNCC2CNc3cc(C)nn3C2)cn1 (configuration not stated),Percent Effect,"30.3 µM, […]",11.94%
O=C(Nc1cccn(Cc2ccc(F)cc2)c1=O)c1csnn1,Percent Effect,"30 µM, 30.03 µM",-24.79%
CN(C(=O)Cc1ccccc1Cl)C1CCN(c2ccccn2)CC1,Percent Effect,10 µM,-27.72%
same,Percent Effect,"30.3 µM, […]",20.76%
Cn1cc(C(O)CNC(=O)c2ccc(F)cc2Cl)cn1 (configuration not stated),Percent Effect,"30 µM, 30.03 µM",3.538%
CCN1Cc2nc(OC)c(CNC(=O)CCC3CCCC3)cc2C1=O,Percent Effect,"30 µM, 30.03 µM",-13.67%
O=C(C1CC=CC1)N1C[C@@H](OCc2cccnc2)[C@H]2OCCC[C@H]21.O=C(O)C(F)(F)F,Percent Effect,"30 µM, 30.03 µM",39.05%
CCc1nccn1-c1cncc(C2CCCN2)n1.Cl (configuration not stated),Percent Effect,"30.3 µM, […]",-8.115%
N#Cc1cccc(CN2Cc3nccn3CC(CN3CCCC3)C2)c1.O=C(O)C(F)(F)F.O=C(O)C(F)(F)F (configuration not stated),Percent Effect,"30 µM, 30.03 µM",-41.66%
Cc1cc(N2CCC(CC(N)=O)CC2)nc(-c2ccncc2)n1,Percent Effect,"30.3 µM, […]",0.7336%
Cc1cc(N2CCC(Cc3ccccc3)CC2)nc(-c2ccncc2)n1,Percent Effect,"30.3 µM, […]",99.65%
CC(=O)NCC1CCN(c2cc(C)nc(-c3ccncc3)n2)CC1,Percent Effect,10 µM,-42.73%
Cc1ccc(C(=O)N2CCC3(CC2)CC(N2CCCC2)C3)cc1.O=C(O)C(F)(F)F,Percent Effect,"30.3 µM, […]",-4.803%
Cc1ccc(N2CCC3(CN(Cc4cccs4)CCC3(F)F)C2)nn1.O=C(O)C(F)(F)F (configuration not stated),Percent Effect,"30.3 µM, […]",-34.83%
Cc1ccc(CN2CCn3c(C(=O)N(C)C)cnc3C2)cc1.O=C(O)C(F)(F)F,Percent Effect,"30.3 µM, […]",-165%
Cl.Cn1cc([C@@H]2CN(S(=O)(=O)c3ccccc3F)C[C@H]2N)c2ccncc21,Percent Effect,"30.3 µM, […]",53.59%
Cl.Cn1cc([C@@H]2CN(S(=O)(=O)c3cccnc3)C[C@H]2N)c2ccncc21,Percent Effect,"30.3 µM, […]",-9.979%
Cl.Cn1cc([C@@H]2CN(S(C)(=O)=O)C[C@H]2N)c2ccncc21,Percent Effect,"30.3 µM, […]",-16.68%
O=C(CC1CCCC1)N1C[C@H](OCc2ccncc2)[C@H]2OCCC[C@H]21.O=C(O)C(F)(F)F,Percent Effect,"30 µM, 30.03 µM",-16.6%
CCCC(=O)N(CCN1CCOCC1)c1nc2c(OC)ccc(C)c2s1.Cl,Percent Effect,"30.3 µM, […]",13.57%
Cn1cc(CN2C[C@@H]3COC[C@H](C(=O)Nc4cccnc4)[C@@H]3C2)cn1.O=C(O)C(F)(F)F.O=C(O)C(F)(F)F,Percent Effect,"30 µM, 30.03 µM",-8.066%
Cc1ccccc1-c1cc(NC(=O)NC2CC2)n(CCO)n1,Percent Effect,"30.3 µM, […]",80.61%
Cc1ccccc1C(=O)N1CCOCC1CN(C)C.O=CO (configuration not stated),Percent Effect,"30.3 µM, […]",13.8%
COc1ccc(CNc2ncc(-c3cc(C)no3)c(C(C)C)n2)cc1,Percent Effect,"30.3 µM, […]",46.49%
COCC1c2c(cnn2CC2CC2)CCN1Cc1cccs1.O=C(O)C(F)(F)F.O=C(O)C(F)(F)F (configuration not stated),Percent Effect,"30 µM, 30.03 µM",-88.48%
CC[C@H](C)[C@H](N)C(=O)N1CC(=O)c2sc(NCc3ccccc3)nc2C1,Percent Effect,"30.3 µM, […]",35.54%
O=C(O)C(F)(F)F.O=C(c1ccc(F)cc1)N1CCC2(CC1)CC(N1CCOCC1)C2,Percent Effect,"30.3 µM, […]",-59.01%
Cc1cc(C)c2cc(CNCC3CCCO3)c3nn(C)c(=O)n3c2c1 (configuration not stated),Percent Effect,"30.3 µM, […]",73.49%
Cn1cc(-c2ncc(C(=O)NCCCn3ccccc3=O)s2)cn1,Percent Effect,"30 µM, 30.03 µM",73.43%
CCOC(=O)C1CC2(CCCCC2)N2CCC(=O)N12 (configuration not stated),Percent Effect,"30.3 µM, […]",-30.31%
Cc1ccc(CN(CCCn2ccnc2)Cc2c[nH]cn2)s1.O=C(O)CC(O)(CC(=O)O)C(=O)O,Percent Effect,"30.3 µM, […]",1.137%
Cc1cc(-n2cccn2)ccc1CN1CCOCC(CN(C)C)C1 (configuration not stated),Percent Effect,"30.3 µM, […]",-10.31%
Cc1noc(C)c1CN1C[C@@H]2COC[C@H](C(=O)N3CCOCC3)[C@@H]2C1.O=C(O)C(F)(F)F,Percent Effect,"30.3 µM, […]",-95.08%
Cc1cc(C)c(C#N)c(NCCn2cnnc2C(C)C)n1,Percent Effect,"30 µM, 30.03 µM",-40.75%
Cn1cc(CN2CCC3(CCN(c4cnn(C)c4)C3=O)C2)cn1.O=C(O)C(F)(F)F (configuration not stated),Percent Effect,"30 µM, 30.03 µM",-6.498%
CCc1ccc(CN2C[C@@H]3COC[C@H](NS(C)(=O)=O)[C@@H]3C2)o1.O=C(O)C(F)(F)F,Percent Effect,"30.3 µM, […]",-9.462%
O=C(O)C(F)(F)F.O=C([C@H]1C[C@@H]2CCN(c3cccc(F)c3)C[C@H]2O1)N1CCCCO1,Percent Effect,"30.3 µM, […]",-0.6141%
Cl.Fc1cccc(F)c1Cn1c(C2CCNCC2)cc2cccnc21,Percent Effect,"30.3 µM, […]",90.9%
CC(C)Oc1cccc(-c2nc3c([nH]2)CCCNC3=O)c1,Percent Effect,"30 µM, 30.03 µM",-40%
COc1ccccc1CN1CCCCC1c1n[nH]cc1-c1cc(C)no1.Cl (configuration not stated),Percent Effect,"30.3 µM, […]",99.66%
Cc1ccc2c(c1)CN(C(=O)c1cccnc1)C(CN(C)C)CO2.Cl (configuration not stated),Percent Effect,"30.3 µM, […]",-3.741%
O=C(N1CCOCC1CO)C1(c2cccs2)CCCC1 (configuration not stated),Percent Effect,"30.3 µM, […]",-27.69%
Cn1nc(C(=O)NCc2cccs2)c2c1CCS(=O)(=O)C2,Percent Effect,"30.3 µM, […]",-10.45%
Cc1ccc(C(=O)N2C[C@@H](OCc3cccnc3)[C@H]3OCCC[C@@H]32)o1.O=C(O)C(F)(F)F,Percent Effect,"30 µM, 30.03 µM",5.646%
COc1cc(C(=O)NCC2(N(C)C)CCN(C)CC2)c2ccccc2n1,Percent Effect,"30.3 µM, […]",-18.58%
CC(C)CC(=O)NC[C@H]1CC[C@H](C(c2ccccn2)N(C)C)CC1 (some centres not stated),Percent Effect,"30.3 µM, […]",-15.36%
CSCC[C@@H](CO)Nc1ccc(-c2nc(-c3ccccc3F)no2)cn1,Percent Effect,"30.3 µM, […]",-25.91%
COc1cc(C(=O)N2C[C@H]3CC[C@@H]2CN(Cc2cscn2)C3)ccn1,Percent Effect,"30 µM, 30.03 µM",1.07%
C1CCC(CNC2CCCN(Cc3noc(C4CC4)n3)C2)C1 (configuration not stated),Percent Effect,"30.3 µM, […]",26.01%
